SMILES strings stand for the structures. “And” between values parts separate entries of the source, which are not always exact repeats. Equal entries are not always repeated. Results filed as inconclusive are left out. A structure can be active in one record and inactive in another. The source made the active and inactive calls. Unless noted, the call rests on the fitted dose curve; in most records, active means well fitted curve in the direction sought with a large enough effect; inconclusive means small, poorly fitted or top-dose-only effect, or another doubt; inactive means no such curve, though single readings can be large; an effect the other way counts as inactive or inconclusive.

Assay [1] is described as follows: S16 Schwann cell PMP22 intronic element beta-lactamase assay (AID 624044; calls by dose curve;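 further: 0% = DMSO and -100% = potassium clavulanate positive control; nearly all actives have a fitted effect of over 15% in size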). In outline: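 Beta-lactamase reporter under a PMP22 intronic regulatory element in stable S16 rat Schwann cells; 24 h compound exposure. 460 nm blue signal normalized between DMSO (0%) and potassium clavulanate, with 535 nm FRET tracking viability; curves classed by r2 and response.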
The target of assay [2] is Voltage-gated inwardly rectifying potassium channel KCNH2 (Homo sapiens) (UniProt Q12809). Description: qHTS Assay for Small Molecule Inhibitors of the Human hERG Channel Activity (AID 588834).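 Further: lower thallium flux fluorescence means stronger hERG block; nearly all actives have a fitted effect of over 50% in size.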 Further: potency means the concentration at half of the fitted maximal effect. In outline:
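Homogeneous FluxOR thallium flux assay using hERG-expressing U2OS cells (BacMam). Compound treatment about 10 minutes preceded stimulation; reduced fluorescence taken as channel block.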
(qHTS replaces the single test concentration by a dilution series.)

Assay [3] addresses Luciferin 4-monooxygenase (Photinus pyralis) (UniProt P08659). The assay is described as follows: Biochemical firefly luciferase enzyme assay for NPC (AID 624030).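 Further: purified P. pyralis luciferase at 10 nM with luciferin and ATP substrate; series mostly up to about 59 µM; 0% = DMSO and -100% = full luciferase inhibition by PTC124 control; nearly all actives have a fitted effect of over 70% in size.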 In outline:
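Purified P. pyralis luciferase at 10 nM in 50 mM Tris Acetate (final), luminescence read within 5 minutes of enzyme addition to compounds. Activity normalised to PTC124 versus DMSO; concentration-response curves classed by r2, magnitude and activity.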

A short description of assay [4]: S16 Schwann cell viability assay (CellTiter-Glo assay) (AID 624031).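 Further: cellular ATP luminescence as a viability measure; series mostly up to about 58 µM; plate controls were DMSO-treated cells for no effect and cell-free wells for full effect; nearly all actives have a fitted effect of over 70% in size.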 In outline:
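Untransfected S16 rat Schwann cells; compound 24 h, 37 °C/5% CO2; CellTiter-Glo ATP luminescence. % activity vs no-cell wells and DMSO controls (0%); concentration-effect curves classed by r2, response magnitude, activity.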
(In general: Cellular ATP, detected with luciferase, serves as a proxy for viable cell number.)

Assay [5] is described as follows: S16 Schwann cell PMP22 intronic element firefly luciferase assay (AID 624032). Further: nearly all actives have a fitted effect of over 30% in size. Further: potency means the concentration at half of the fitted maximal effect. In outline: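 Rat S16 Schwann cells stably carrying firefly luciferase driven by a PMP22 intronic element, in 10% FBS, treated 24 h at 37 C. ONE-Glo luminescence normalized to PTC124 control and DMSO (0%); curves classed by r2, magnitude and activity.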
Assay [6] in a line: qHTS assay for small molecule agonists of the antioxidant response element (ARE) signaling pathway (AID 651741; active means well fitted activation curve with a large enough effect in the signal ratio; the % refers to the signal ratio; further: potency means the concentration at half of the fitted maximal effect; on activation: % of control where 0% means no effect). In outline:
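Stably integrated ARE-beta-lactamase reporter HepG2 cells; 16 h compound incubation, 37 C; LiveBLAzer FRET substrate 2 h at room temperature; fluorescence intensity.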

The nature of assay [7]: qHTS assay for small molecule activators of the p53 signaling pathway (AID 651743; active means well fitted activation curve with a large enough effect in the signal ratio, not every such curve was filed as active; the % refers to the signal ratio; further: series mostly up to about 92 µM; % of control where 0% means no effect). The note with it: HCT-116 p53RE-bla, beta-lactamase FRET ratio, 16 h; activation: stronger effect = higher value. In outline:
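Following 16 hours of compound exposure at 37 C, HCT-116 cells bearing the p53RE-bla reporter were loaded with LiveBLAzer B/G FRET substrate for 2 hours at room temperature and fluorescence intensity was recorded.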

Assay [8] can be described thus: qHTS assay for small molecule activators of the nuclear factor-kappa B (NF-kB) signaling pathway (AID 651749; active means well fitted activation curve with a large enough effect in the signal ratio; the % refers to the signal ratio; further: series mostly up to about 77 µM; % of control where 0% means no effect). As to conditions: NF-kB-bla ME-180 cells, beta-lactamase FRET ratio, 16 h; stronger effect = higher value. In outline: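 In this qHTS format, compounds acting as activators increase NF-kB-driven beta-lactamase in ME-180 cells, measured as disrupted FRET after 16 hr exposure at 37C and 5% CO2.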

Assay [9] can be described thus: qHTS of Trypanosoma Brucei Inhibitors: LOPAC Validation (AID 624147). Further: 0% is about no effect. In outline:
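Luminescence from Kinase-Glo Plus, added after a 45-minute room-temperature reaction, served as the end-point read-out. The enzyme and substrate were preincubated with compound before ADP (130 uM final) initiated turnover. Concentration-effect curves came from normalized qHTS data.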

The target in assay [10] is Glucagon-like peptide 1 receptor (Homo sapiens) (UniProt P43220). The assay is described as follows: qHTS of GLP-1 Receptor Agonists: LOPAC Validation (AID 624148).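 Further: 0% is about no effect; higher luminescence signal means agonism.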 In outline: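 HEK293 cells stably co-expressing GLP-1R and a cAMP-responsive luciferase reporter, plated 12 hours before compound, then incubated 4-6 hr at 37 deg C. Luminescence read 12 min after detection reagent.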

A short description of assay [11]: qHTS of Nrf2 Activators: LOPAC Validation (AID 624149). Further: 0% is about no effect. In outline: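 Cells (AREc32_Fluc) are plated at 1000 per well in OPTI-MEM containing 5% FBS and left overnight. Compounds are pinned in and incubated 24 hr at 37 deg C, and firefly luciferase is detected with Steady-Glo.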
Assay [12] can be described thus: HTS Assay for Allosteric Antagonists of the Human D2 Dopamine Receptor: Hit Validation in HTRF (AID 624455). Further: potency means the concentration at half of the fitted maximal effect.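 Further: stable D1 dopamine receptor cell line scored for blocking the D1 response.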 In outline: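 Inhibition of the D1-mediated response is measured by HTRF in cells that stably express the D1 dopamine receptor. Compounds reaching this step are hits from calcium-flux antagonism testing at EC80 dopamine in inducible Hek293 Trex D2 cells.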
In general terms: Time-resolved FRET reads energy transfer from a long-lived donor to a nearby acceptor.

The target of assay [13] is Glutaminase kidney isoform, mitochondrial (Homo sapiens) (UniProt O94925). Description: qHTS for Inhibitors of Glutaminase (GLS): LOPAC Validation (AID 624146).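 Further: glutamate product detected by oxidase and peroxidase coupled Amplex red fluorescence gain; series mostly up to about 46 µM; on the % scale 0 is the no-effect control and ±100 the full control effect; nearly all actives have a fitted effect of over 60% in size.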 In outline: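 Assay buffer: 45 mM KH2PO4 pH 8.2, 0.02% Tween-20. hKGA acts on L-glutamine (1 mM solution added); product glutamate is reported by an oxidase/peroxidase Amplex Red coupling, with fluorescence taken at baseline and 30 min.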
Glutaminase kidney isoform, mitochondrial (Homo sapiens), sequence (O94925 whole entry, looked up, canonical isoform): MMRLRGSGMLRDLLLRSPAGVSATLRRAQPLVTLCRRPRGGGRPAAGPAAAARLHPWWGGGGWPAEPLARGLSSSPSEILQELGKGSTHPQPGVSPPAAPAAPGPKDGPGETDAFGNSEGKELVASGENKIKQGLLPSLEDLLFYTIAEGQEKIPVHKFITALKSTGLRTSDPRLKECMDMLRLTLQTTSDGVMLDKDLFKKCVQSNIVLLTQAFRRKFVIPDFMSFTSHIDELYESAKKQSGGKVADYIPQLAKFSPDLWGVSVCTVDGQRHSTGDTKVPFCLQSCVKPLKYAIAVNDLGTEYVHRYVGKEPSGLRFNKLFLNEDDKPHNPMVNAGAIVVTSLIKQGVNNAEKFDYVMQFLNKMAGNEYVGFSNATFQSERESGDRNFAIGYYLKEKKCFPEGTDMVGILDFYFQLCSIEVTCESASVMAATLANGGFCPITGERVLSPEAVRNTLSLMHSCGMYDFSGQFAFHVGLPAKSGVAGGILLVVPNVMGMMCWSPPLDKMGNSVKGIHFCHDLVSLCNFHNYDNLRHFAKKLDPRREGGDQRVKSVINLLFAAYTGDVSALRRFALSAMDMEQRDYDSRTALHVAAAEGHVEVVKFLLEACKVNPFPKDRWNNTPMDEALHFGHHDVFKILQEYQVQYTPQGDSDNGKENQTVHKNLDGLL

Luciferin 4-monooxygenase (Photinus pyralis), sequence (P08659 whole entry, looked up): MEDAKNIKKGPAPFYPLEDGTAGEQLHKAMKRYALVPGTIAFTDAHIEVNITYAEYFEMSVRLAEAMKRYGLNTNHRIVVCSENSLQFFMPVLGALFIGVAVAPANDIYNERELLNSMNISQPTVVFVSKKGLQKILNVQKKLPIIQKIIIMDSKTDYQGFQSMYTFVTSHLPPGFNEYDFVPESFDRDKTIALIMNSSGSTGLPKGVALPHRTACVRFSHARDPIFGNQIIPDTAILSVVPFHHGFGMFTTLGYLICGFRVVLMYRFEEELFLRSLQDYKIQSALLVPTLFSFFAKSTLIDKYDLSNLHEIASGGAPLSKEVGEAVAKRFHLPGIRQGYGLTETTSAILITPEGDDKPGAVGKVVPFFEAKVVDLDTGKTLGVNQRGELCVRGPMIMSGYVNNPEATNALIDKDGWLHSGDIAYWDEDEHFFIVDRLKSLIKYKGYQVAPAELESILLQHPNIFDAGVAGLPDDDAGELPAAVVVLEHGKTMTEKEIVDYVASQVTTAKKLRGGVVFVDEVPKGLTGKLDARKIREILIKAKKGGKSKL
Voltage-gated inwardly rectifying potassium channel KCNH2 (Homo sapiens), sequence (Q12809 whole entry, looked up): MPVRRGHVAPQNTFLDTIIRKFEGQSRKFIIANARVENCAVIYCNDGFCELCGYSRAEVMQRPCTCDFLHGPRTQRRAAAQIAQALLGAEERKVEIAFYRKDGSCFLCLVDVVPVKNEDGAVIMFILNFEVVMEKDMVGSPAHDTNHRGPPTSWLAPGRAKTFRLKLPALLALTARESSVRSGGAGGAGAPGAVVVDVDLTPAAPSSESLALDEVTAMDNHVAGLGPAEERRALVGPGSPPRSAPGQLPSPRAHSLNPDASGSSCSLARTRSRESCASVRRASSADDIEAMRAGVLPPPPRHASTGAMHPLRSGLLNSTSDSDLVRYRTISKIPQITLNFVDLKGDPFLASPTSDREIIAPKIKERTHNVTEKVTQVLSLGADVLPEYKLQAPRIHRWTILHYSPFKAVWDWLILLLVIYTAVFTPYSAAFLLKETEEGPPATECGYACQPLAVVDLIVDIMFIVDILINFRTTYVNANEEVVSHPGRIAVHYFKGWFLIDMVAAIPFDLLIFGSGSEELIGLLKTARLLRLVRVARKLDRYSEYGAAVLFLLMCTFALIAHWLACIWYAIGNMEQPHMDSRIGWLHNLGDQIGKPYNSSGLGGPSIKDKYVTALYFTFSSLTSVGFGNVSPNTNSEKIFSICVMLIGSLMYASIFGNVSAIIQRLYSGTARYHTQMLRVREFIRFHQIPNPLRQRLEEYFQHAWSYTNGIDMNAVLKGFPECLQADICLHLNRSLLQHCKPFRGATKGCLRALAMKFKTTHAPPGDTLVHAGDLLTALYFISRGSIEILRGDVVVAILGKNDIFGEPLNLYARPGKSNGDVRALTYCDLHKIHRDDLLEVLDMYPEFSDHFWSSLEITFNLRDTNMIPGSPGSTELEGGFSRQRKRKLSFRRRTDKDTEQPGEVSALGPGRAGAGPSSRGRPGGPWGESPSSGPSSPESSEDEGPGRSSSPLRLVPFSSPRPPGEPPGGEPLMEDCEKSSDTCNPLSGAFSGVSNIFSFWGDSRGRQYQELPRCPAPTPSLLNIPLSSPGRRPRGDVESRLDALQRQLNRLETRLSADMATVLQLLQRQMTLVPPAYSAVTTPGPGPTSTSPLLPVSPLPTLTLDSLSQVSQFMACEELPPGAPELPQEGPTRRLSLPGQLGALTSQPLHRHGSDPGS
Glucagon-like peptide 1 receptor (Homo sapiens), sequence (P43220 whole entry, looked up): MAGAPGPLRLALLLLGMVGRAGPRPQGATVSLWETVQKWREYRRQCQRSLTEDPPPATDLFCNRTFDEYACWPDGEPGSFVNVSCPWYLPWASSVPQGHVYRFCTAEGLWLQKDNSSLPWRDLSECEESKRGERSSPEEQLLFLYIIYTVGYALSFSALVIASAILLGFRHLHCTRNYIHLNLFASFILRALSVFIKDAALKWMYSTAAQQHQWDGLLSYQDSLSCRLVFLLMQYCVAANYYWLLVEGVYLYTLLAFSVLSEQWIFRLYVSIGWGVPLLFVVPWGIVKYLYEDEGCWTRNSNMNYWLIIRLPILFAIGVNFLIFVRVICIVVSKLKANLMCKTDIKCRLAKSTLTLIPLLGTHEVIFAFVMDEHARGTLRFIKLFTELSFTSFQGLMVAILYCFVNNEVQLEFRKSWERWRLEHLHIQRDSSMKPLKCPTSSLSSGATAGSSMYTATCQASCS

Consider `CN1C(=S)CN=C(c2ccccc2)c2cc(Cl)ccc21`, for which the Potency result in assay [1] is “inactive”.

Turning to `CCOP(=S)(OCC)Oc1cc(C)nc(C(C)C)n1`, the Potency result in assay [2], in assay [3], in [4], in assay [5], in assay [1] and in assay [6] was “inactive” throughout. Further, the activation in [7] was -0.592% (inactive) and 3.54% (inactive); in assay [8], -0.534% (inactive) and -0.189% (inactive).

Regarding `O=[N+]([O-])c1cc([As](=O)(O)O)ccc1O`, the Potency result in assay [2], in assay [3], in assay [4], in [5] and in assay [1] was “inactive” in each case.

Turning to `Oc1ccc(Cl)cc1Cc1ccccc1`, the Potency result in [2] is “inactive and 44.7 µM (active)”; in assay [6] it was 54.5 µM (active) and 42.2 µM (active). Also, the Potency result in assay [3], in [4], in assay [5] and in assay [1] was “inactive” in each case. The activation in assay [7] was -3.88% (inactive) and -4.49% (inactive); in [8], -0.62% (inactive) and 0.873% (inactive).

Regarding `CC[C@@H](CO)NC(=O)[C@@H]1C=C2c3cccc4[nH]cc(c34)C[C@H]2N(C)C1`, the Potency result in assay [2], in [3], in assay [4] and in assay [1] was “inactive” each time. Also, the compound was classed as inactive in [9], in [10] and in [11]. Besides, the Potency in [12] was 0.0052 µM (active).

With `CC1OC(C)OC(C)O1` (stereo not given), the Potency entry in [2], in assay [3], in assay [4], in [5] and in assay [1] was “inactive” in each case.

For the compound `CCC1(C2=NCCN2)Cc2ccccc2O1` (stereo not given), the Potency entry in assay [2], in assay [3], in assay [4], in [5] and in assay [12] was “inactive” each time. Further, the outcome in [9], in [10] and in assay [11] was inactive.

Take `Cc1ccc(-c2nc3ccc(C)cn3c2CC(=O)N(C)C)cc1`: the Potency result in [2], in assay [3], in [4], in assay [5] and in assay [1] was “inactive” each time.

For `COc1ccccc1N1CCNCC1`, the Potency result in assay [2], in [3], in assay [4], in [5], in assay [1] and in [13] was “inactive” in each case. Further, the Potency result in assay [12] was “inactive”. The result in [9], in assay [10] and in assay [11] was inactive.

For the compound `COc1ccc(C(CN(C)C)C2(O)CCCCC2)cc1` (stereo not given), the Potency entry in [2], in assay [3], in [4], in assay [5] and in [13] was “inactive” each time. Also, the result in assay [9], in [10] and in [11] was inactive.

Regarding `CCN(CC)CCN1C(=O)CN=C(c2ccccc2F)c2cc(Cl)ccc21`, the Potency in assay [2] is 3.98 µM (active). In addition, the Potency result in assay [3], in assay [4], in [5] and in [1] was “inactive” in each case.

For the compound `Nc1ccncc1`, the Potency entry in assay [2], in assay [3], in assay [4], in [5], in assay [13] and in [12] was “inactive” each time. Also, the Potency entry in assay [6] is “inactive”. For the same compound, the compound was classed as inactive in assay [9], in assay [10] and in assay [11]. The activation in assay [7] was 2.37% (inactive); in assay [8], -0.507% (inactive).

For the compound `c1ccc(C2CC2)c(OCC2=NCCN2)c1`, the Potency result in assay [2], in assay [3], in assay [4], in assay [5], in assay [13] and in [12] was “inactive” each time. Moreover, the compound was called inactive in assay [9], in [10] and in [11].

Take `CC(C)(C)CC(C)(C)c1ccc(O)cc1`: the Potency result in assay [2], in assay [3], in [4], in assay [5] and in [1] was “inactive” in each case. Also, in assay [7], the activation was 1.12% (inactive).

Take `Oc1cc(Cl)ccc1Oc1ccc(Cl)cc1Cl`: the Potency entry in assay [2], in assay [3], in [4], in assay [5] and in assay [1] was “inactive” in each case. Further, the Potency in assay [6] was 54.5 µM (active). Besides, the activation in assay [8] is 2.77% (inactive).

On to `NCC1(CC(=O)O)CCCCC1`, for which the Potency entry in [2], in [3], in assay [4], in assay [5], in [13] and in assay [12] was “inactive” throughout. Moreover, the result in [9], in assay [10] and in assay [11] was inactive.

Consider `NCC(CC(=O)O)c1ccc(Cl)cc1` (stereo not given), for which the Potency result in assay [2], in [3], in [4], in assay [5], in [13] and in assay [12] was “inactive” each time. The compound was classed as inactive in assay [9], in [10] and in [11].

Take `C#CCOC(C(=O)OCCN(C)C)(c1ccccc1)c1ccccc1`: the Potency entry in [2], in assay [3], in assay [4], in assay [5] and in assay [1] was “inactive” in each case.

In the case of `CC[C@@H](CO)NC(=O)[C@@H]1C=C2c3cccc4c3c(cn4C)C[C@H]2N(C)C1`, the Potency entry in [2], in assay [3], in [4], in [5] and in [1] was “inactive” in each case. The call in [10] and in assay [11] was inactive.

For `NCC(O)c1ccc(O)cc1` (stereo not given), the Potency entry in assay [2], in [3], in [4], in assay [13] and in assay [6] was “inactive” in each case. Also, in assay [5], the Potency was 16.1 µM (active). Also, the result in assay [9], in assay [10] and in assay [11] was inactive. The activation in assay [7] is -5.43% (inactive); in assay [8], -2.66% (inactive).

On to `CC(=O)[C@H]1CC[C@H]2[C@@H]3CC[C@H]4C[C@](C)(O)CC[C@]4(C)[C@H]3CC[C@]12C`, for which the Potency entry in assay [2], in assay [3], in assay [4], in [5], in assay [1] and in assay [13] was “inactive” in each case. Also, the Potency entry in [12] is “inactive”. Also, the outcome in [9], in assay [10] and in [11] was inactive.

As to `CCN(CC)CCOC(=O)C(O)(c1ccccc1)c1ccccc1`, the Potency in assay [2] is 15.8 µM (active). Also, the Potency result in assay [3], in assay [4] and in assay [1] was “inactive” in each case.

For the compound `Cc1ncc(CNC(=O)N(CCCl)N=O)c(N)n1`, the Potency entry in assay [2], in assay [3], in [4], in assay [5], in assay [1] and in assay [13] was “inactive” throughout. Besides, the Potency result in assay [12] is “inactive”. Moreover, the compound was called inactive in [9], in assay [10] and in assay [11].

For `Cc1cccc(C)c1NC1=NCCCS1`, the Potency result in [2], in assay [3], in [4], in assay [5], in assay [1] and in assay [13] was “inactive” each time. The Potency result in assay [12] is “inactive”. For the same compound, the compound was classed as inactive in [9], in [10] and in assay [11].
